# Assay outcomes (PubChem)
# In the library only some 15% were active in any assay of this set; here they are far more common.
# Pf growth 96h = Primary qHTS for delayed death inhibitors of the malarial parasite plastid, 96 hour incubation; P. falciparum luciferase reporter growth, 96 h; Potency, µM (top dose mostly 28.7 µM), for inactives: top-dose activity change, negative = inhibition, usual class: inhibitors; 320,000 compounds, 6.9% hits; AID 504834, 2011; also: potency is read from the fitted curve at half-maximal effect; % is scaled to controls: 0 for no effect and ±100 for the full control effect
#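 P. falciparum expressing integrated firefly luciferase, in erythrocytes at 2% hematocrit, 0.05% parasitemia, incubated with compounds 96 h at 37 C, 5% CO2. Growth inhibition read as loss of luminescence; two-generation exposure targets delayed-death apicoplast inhibitors.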
# HCV inh = qHTS Assay for Inhibitors of Hepatitis C Virus (HCV) | Huh7.5.1 HCVcc-Cre infection, luciferase reporter, 44 h | Potency, µM (top dose mostly 41.8 µM), without a hit: at the highest dose activity change, negative = inhibition, actives largely listed as inhibitors | 340,000 compounds, 3.4% hits | AID 651820, 2012; also: potency is read from the fitted curve at half-maximal effect; % is scaled to controls: 0 for no effect and ±100 for the full control effect
#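 Infectious HCV cell culture screen: compound-treated cells (1,000/well, pre-plated 4 h) are infected with HCVcc-Cre at roughly 0.5 moi and grown 44 h. Infection is quantified by luciferase signal after 15 min substrate incubation at room temperature.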
# SARS PLP yeast = qHTS of Yeast-based Assay for SARS-CoV PLP; S. cerevisiae expressing SARS-CoV PLpro, growth rescue; Potency, µM (series often up to 32.9 µM), inactives show top-dose activity, positive = growth rescue, hits mostly activators; 330,000 compounds, 0.19% hits; AID 485353, 2010; calls by dose curve; also: potency is read from the fitted curve at half-maximal effect; 0% is about no effect; nearly all actives have a fitted effect of over 55% in size
# HCMV inh = qHTS Assay for inhibitors of the human cytomegalovirus (HCMV) | HFF cells, HCMV-luciferase reporter, 72 h; active compounds read low | activity change, negative = inhibition, % at 57.5 µM | 410,000 compounds, 4.5% hits; in the data active = activity change below about -60%; inconclusive = no clear call, values can overlap the other calls; inactive = above about -39%; also: % is scaled to controls: 0 for no effect and ±100 for the full control effect
#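 Cell-based, HFFs, 1000 cells/well, 16 h 37C; cpds in DMSO + HCMV-luc, MOI 1 PFU/cell; 72 h 37C; OneGlo luminescence after 5 min RT; norm. to buffer vs Salinomycin 10uM.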
# Pf growth 48h = Primary qHTS for delayed death inhibitors of the malarial parasite plastid, 48 hour incubation. P. falciparum luciferase growth in erythrocytes, 48 h. Potency, µM (top dose mostly 28.7 µM), for inactives: at the top dose activity change, negative = inhibition, usual class: inhibitors. 310,000 compounds, 5.9% hits; also: potency is read from the fitted curve at half-maximal effect; % is scaled to controls: 0 for no effect and ±100 for the full control effect
#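 Growth was read as firefly luciferase luminescence after a 48 h, 37 C, 5% CO2 exposure of compounds to reporter-bearing P. falciparum cultures (0.1% parasitemia, 2% hematocrit final) in Albumax-supplemented RPMI 1640.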
# Sm TGR block = qHTS Assay for the Inhibitors of Schistosoma Mansoni Peroxiredoxins; 360,000 compounds, 3% hits; Schistosoma mansoni thioredoxin glutathione reductase (TGR), Q962Y6; Potency, µM (top dose mostly 114 µM), without a hit: at the top dose activity change, negative = inhibition, most hits filed as inhibitors; purified TGR, DTNB reduction, TNB absorbance 405 nm; also: potency is read from the fitted curve at half-maximal effect; % is scaled to controls: 0 for no effect and ±100 for the full control effect; nearly all actives have a fitted effect of over 60% in size
#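 First, TGR (20 nM dispensed) and NADPH were mixed with compound. Second, a 15 min room-temperature incubation followed. Third, further NADPH and then DTNB were added to start the reaction. Finally, TNB absorbance was monitored kinetically.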
# Active calls of the source: *; u = inconclusive; x = not tested or not shown; + = active, no number; [ ] = remark or other dose. Unless noted, calls follow the shape of the dose curve; as a rule, active = well fitted curve in the direction sought with a large enough effect; inconclusive = small, poorly fitted or top-dose-only effect, or another doubt; inactive = no such curve, though single readings can be large; an effect the other way counts as inactive or inconclusive.
SMILES,Pf growth 96h,HCV inh,SARS PLP yeast,HCMV inh,Pf growth 48h,Sm TGR block
Cc1oc(-c2cccc3ccccc23)nc1CN1CCN(c2ncnc3ccccc23)CC1,1%,10µM*,-1%,u,u,x
CCN(CC)C(=O)Cn1c(=O)n(CCCCCC(=O)NCc2ccc3c(c2)OCO3)c(=O)c2sccc21,x,x,x,-20,x,-5%
c1cncc(-c2nc(NCC3CCCO3)c3ccccc3n2)c1 (configuration not stated),u,u,-2%,x,u,-10%
Cc1cccc(NC(=O)CCN2CCC(C(N)=O)CC2)c1,6.6µM*,-2%,-1%,31,22%,-18%
CCn1cc(C(=O)N2CCN(c3cc(C)ccc3C)CC2)c(=O)c2cc(S(=O)(=O)N3CCCCC3)ccc21,x,x,x,-6,x,2%
CCOC(=O)CSc1nnc(Cc2ccccc2)n1Cc1ccco1,u,13%,-2%,4,-6%,0%
O=C(c1cccc2ccccc12)C1CCCN(C(=O)CCN2CCCO2)C1 (configuration not stated),u,-15%,-1%,10,0%,-17%
Cc1ccc(N=c2c([N+](=O)[O-])nn(-c3ccc(Cl)cc3)n2O)cc1C,0.83µM*,11%,-3%,15,12µM*,-19%
CN(C)c1nc(N(C)C)n(Cc2c(Cl)cccc2Cl)n1,u,13%,1%,-33,13%,-1%
O=C(Nc1ccc(-n2cccn2)cc1)C1CCCCN1Cc1cccc2c1OCO2 (configuration not stated),-1%,-10%,3%,-68*,u,2%
Cc1nn(C(=O)c2ccc(Cl)cc2)c(C)c1S(=O)(=O)N1CCOCC1,x,x,x,-2,x,u
CCCC(c1nnnn1CCc1ccccc1)N1CCC(C(N)=O)CC1 (configuration not stated),4.1µM*,-1%,0%,-30,-17%,1%
Cc1cccc(NCC(=O)N/N=C/c2cccc(Br)c2)c1,-2%,-10%,0%,u,38%,-5%
COc1ccc(OCC(=O)OCC(=O)Nc2ccc3[nH]c(=O)[nH]c3c2)cc1,5%,10%,5%,-14,5%,4%
Cc1oc(-c2cccc(Cl)c2)nc1CN1CCC(C(=O)NCCCN2CC(C)CC(C)C2)CC1 (configuration not stated),-26%,1.1µM*,-1%,x,7.4µM*,-7%
CCN(CC)S(=O)(=O)c1ccc(N2CCOCC2)c(NS(=O)(=O)c2ccc(C)c(C)c2)c1,4.1µM*,u,-9%,-30,7.4µM*,-1%
Cc1ccc(Oc2ccccc2NC(=O)CN2C(=O)NC3(CCCC3)C2=O)cc1,14%,11%,0%,-106*,5%,-8%
COc1cc2ncc(S(=O)(=O)c3ccccc3)c(N3CCC4(CC3)OCCO4)c2cc1OC,17%,u,-4%,-32,u,-1%
Cc1cccc(Nc2nc(-c3cccs3)cs2)n1,0%,u,-114%,47,31%,-3%
Cc1noc(/C=C/c2cccnc2)c1[N+](=O)[O-],u,u,-12%,-98*,u,u
Cc1cc(/C=C(\C#N)C(=O)NCc2ccco2)c(C)n1-c1cccnc1,0%,u,1%,-29,-2%,-3%
CC1(C)CC(=O)C2=C(C1)O[C@@]1(c3ccsc3)Cc3cc(C#N)ccc3C2O1,u,x,u,x,1.5µM*,u
Nc1cccc(O)c1,u,14%,0%,-1,-11%,7.1µM*
CCCCCCSc1ccc([C@H]2N[C@@](C)(C(=O)OC)[C@H]3C(=O)N(CC)C(=O)[C@@H]23)cc1,u,u,1%,6,u,-29%
COCCCNC(=O)Cn1c(=O)oc2cc(S(=O)(=O)N3CC(C)CC(C)C3)ccc21 (configuration not stated),37%,-6%,-1%,-7,u,-16%
SMILES,Pf growth 96h,HCV inh,SARS PLP yeast,HCMV inh,Pf growth 48h,Sm TGR block
COc1cc2[nH]c(=S)nc(NCCc3ccc(C)cc3)c2cc1OC,8%,4%,0%,3,2.6µM*,-3%
Cc1ccc(OCCn2c(=S)[nH]c3ccccc32)c(C(C)C)c1,46%,u,9%,u,12µM*,-23%
CCC(CO)Oc1cc(NCc2ccc(C(F)(F)F)cc2)c2ncn(C(C)C)c2c1 (configuration not stated),x,11µM*,-1%,-28,x,x
Cc1cc(C)n(-c2nc3ccccc3c(=O)n2OCC#N)n1,0.37µM*,u,16%,-89*,1.3µM*,5%
CC(c1cc2ccccc2s1)N(O)C(N)=O (configuration not stated),0.38µM*,x,1%,x,7%,0%
Cc1ccc(-c2nnc(Nc3ccc4c(c3)OCO4)c3ccccc23)cc1S(N)(=O)=O,2.9µM*,u,21%,-73*,u,4%
Cc1ccc(NC(=O)CSc2ccc(-c3ccccn3)nn2)cc1,u,u,u,65,u,2%
COc1ccc(OCC(=O)Nc2nc3c(s2)CCCC3)cc1,3%,u,-7%,u,18%,-1%
COCC(=O)N(Cc1ccccc1)c1ccccn1,u,u,8%,50,4%,50%
CCc1cccc(C)c1NC(=O)CN1CCN(S(=O)(=O)c2ccc(C(C)(C)C)cc2)CC1,0.93µM*,2µM*,x,-20,1.7µM*,-13%
C/C(=N\NC(=O)c1c[nH]c2ccccc12)c1ccc(C)s1,-16%,-3%,-2%,46,u,-7%
COc1ccc(/C=C/C(=O)NC(C)(C)C)cc1S(=O)(=O)N1CCOCC1,-3%,0%,4%,-34,7%,-7%
Cc1ccc(F)c([C@H]2[C@H]3C=CC[C@@H](C)[C@@H]3C(=O)N2Cc2ccccc2)c1,u,18%,-16%,-23,u,u
CC(C)CC(=O)OCc1cc(=O)n2nc(C3CCCCC3)sc2n1,x,x,x,10,x,-8%
CCOc1ccc2[nH]cc(C(=O)NCc3ccc(F)cc3)c(=O)c2c1,0%,u,-12%,-71*,u,9%
CCn1c(O)c(/C=C2\C=Nc3ccccc32)sc1=Nc1ccc(C)cc1,-4%,13%,3%,0,u,-1%
O=C(NCC(=O)N1CCN(c2ccccc2F)CC1)c1ccc(Br)o1,-2%,20%,-4%,-14,-3%,3%
